Assay outcomes deposited in PubChem BioAssay by National Center for Advancing Translational Sciences (NCATS).
HCV inhibitor – qHTS Assay for Inhibitors of Hepatitis C Virus (HCV); Huh7.5.1 HCVcc-Cre infection, luciferase reporter, 44 h; Potency, µM (highest dose often 41.8 µM), without a hit: top-dose activity change, negative = inhibition, usual class: inhibitors; 340,000 compounds, 3.4% hits; AID 651820, 2012; further: potency means the concentration at half of the fitted maximal effect
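Cells (1,000/well) were plated 4 h before compound, then infected with HCVcc-Cre virus (~0.5 moi). After 44 h further culture, infection was read as luciferase luminescence following a 15 min substrate incubation at room temperature.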
Pf growth 96h – Primary qHTS for delayed death inhibitors of the malarial parasite plastid, 96 hour incubation; P. falciparum luciferase reporter growth, 96 h; Potency, µM (doses to about 28.7 µM), inactives show top-dose activity change, negative = inhibition, most hits filed as inhibitors; 320,000 compounds, 6.9% hits; AID 504834, 2011; further: potency means the concentration at half of the fitted maximal effect
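Two parasite generations (96 h, 37 C, 5% CO2) of compound exposure in infected erythrocytes (0.05% parasitemia, 2% hematocrit). Luciferase-reporter P. falciparum; decreased luminescence indicates inhibited growth, aimed at apicoplast-acting delayed death.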
HCMV antiviral – qHTS Assay for inhibitors of the human cytomegalovirus (HCMV) | HFF cells, HCMV-luciferase reporter, 72 h; hits give low values | activity change, negative = inhibition, % at 57.5 µM | 410,000 compounds, 4.5% hits; in the data active means activity change below about -60%; inconclusive means no clear call, values can overlap the other calls; inactive means above about -39%
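Cell-based, HFFs, 1000 cells/well, 16 h 37C; cpds in DMSO + HCMV-luc, MOI 1 PFU/cell; 72 h 37C; OneGlo luminescence after 5 min RT; norm. to buffer vs Salinomycin 10uM.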
Pf growth 48h – Primary qHTS for delayed death inhibitors of the malarial parasite plastid, 48 hour incubation; 310,000 compounds, 5.9% hits; Potency, µM (top dose mostly 28.7 µM), for inactives: at the highest dose activity change, negative = inhibition, usual class: inhibitors; AID 504832, 2011; P. falciparum luciferase growth in erythrocytes, 48 h; further: potency means the concentration at half of the fitted maximal effect
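Here the parasites carry a stable luciferase gene and grow inside erythrocytes in Albumax-based RPMI medium with compound for one erythrocytic cycle. Activity is scored as loss of luminescent signal.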
* marks the source's active call; other numbers are inactive results; ! = repeats disagree. The list is not random: actives were taken first. Their share in the collection is about 13%. Unless noted, the call rests on the fitted dose curve; in most records, active means well fitted inhibition curve with a large enough effect; inconclusive means small, poorly fitted or top-dose-only effect, or another doubt; inactive means no such curve, though single readings can be large or run the other way. On the % scale 0 is the no-effect control and ±100 the full control effect.

What do the screens show for `COc1ccc(-c2nc(SCC(=O)c3ccc(OC)c(Br)c3)n[nH]2)cc1`?
HCMV antiviral: 3

Results for CCCCNC(=O)c1nc(C2CCNCC2)oc1-c1cccc(C(F)(F)F)c1 ?
HCMV antiviral: 2

Results for CCOC(=O)C1CCN(C(=O)c2ccc(OCC(=O)Nc3cccc(C(F)(F)F)c3)c(OC)c2)CC1 ?
HCV inhibitor: 2.8µM*; Pf growth 96h: inconclusive; HCMV antiviral: -70*; Pf growth 48h: inconclusive

How did Cc1cccc(CS(=O)(=O)Cc2ccc(C(=O)NCc3cccnc3)o2)c1 do in these assays?
HCV inhibitor: -1%; Pf growth 96h: 1.9µM*; HCMV antiviral: -3; Pf growth 48h: -2%

How did COc1ccc(OCC(=O)Nc2cc(-c3nn(C)c(=O)c4ccccc34)ccc2OC)cc1 do in these assays?
HCV inhibitor: 8.9µM*; Pf growth 96h: inconclusive; HCMV antiviral: 16; Pf growth 48h: inconclusive

How did Fc1ccc(NCc2ccccc2-c2nnc(-c3ccccc3Cl)o2)cc1 do in these assays?
HCMV antiviral: 33

Results for CC[n+]1c(/C=C/N(C)c2ccccc2)oc2ccc(Cl)cc21 ?
HCV inhibitor: inconclusive; Pf growth 96h: inconclusive; HCMV antiviral: inconclusive; Pf growth 48h: 4.7µM*

Results for Cc1ccc(O)c(NC(=O)c2ccc(Br)c(S(=O)(=O)N3CCCCC3)c2)c1 ?
HCMV antiviral: -73*

What do the screens show for `Cc1ccc(N=N/C(=C\O)C(=O)c2ccc(Cl)cc2)cc1`?
HCV inhibitor: 10µM*; Pf growth 96h: 85%; HCMV antiviral: -87*; Pf growth 48h: inconclusive

What do the screens show for `Cn1cc(C(=O)N2CCN(c3ccccn3)CC2)c(=O)c2cc(S(=O)(=O)N3CCOCC3)ccc21`?
HCV inhibitor: 1%; Pf growth 96h: 154%; HCMV antiviral: 24; Pf growth 48h: 9%

Results for COc1cccc(-c2nc(CS(=O)(=O)CC(=O)NC3CCCC3)c(C)o2)c1 ?
HCV inhibitor: inconclusive; Pf growth 96h: 37%; HCMV antiviral: -21; Pf growth 48h: 14%

What do the screens show for `COc1cc(/C=C/c2ccc(O)cc2)cc(OC)c1`?
HCV inhibitor: 13µM*; HCMV antiviral: 13

How did O=C(O)C(=Cc1ccc([N+](=O)[O-])cc1)c1ccccc1 do in these assays?
HCMV antiviral: 13

How did C=CC[N+](C)(C)c1ccc(CCC(=O)CCc2ccc([N+](C)(C)CC=C)cc2)cc1 do in these assays?
HCV inhibitor: -4%; Pf growth 96h: 0.15µM*; HCMV antiviral: 2; Pf growth 48h: 0.15µM*

What do the screens show for `CCOc1ccc(-n2c(SCC(=O)Nc3cc(C)on3)nc3c([nH]c4ccccc43)c2=O)cc1`?
HCV inhibitor: 22µM*; Pf growth 96h: -24%; HCMV antiviral: -35; Pf growth 48h: inconclusive

What do the screens show for `COc1ccc(CNC(=O)CN(C(=O)c2csnn2)c2ccc(F)cc2)cc1`?
HCV inhibitor: 13%; Pf growth 96h: -2%; HCMV antiviral: 66; Pf growth 48h: -10%

How did COc1ccc(C(CCN2CCOCC2)c2c(OC)cc(OC)c3c(C)cc(=O)oc23)cc1 (configuration not stated) do in these assays?
HCV inhibitor: -27%; Pf growth 96h: inconclusive; HCMV antiviral: 7; Pf growth 48h: inconclusive

Results for COc1cc(NC(C)C(=O)N2CC(C)OC(C)C2)cc(OC)c1 (configuration not stated) ?
HCV inhibitor: inconclusive; HCMV antiviral: 6; Pf growth 48h: 4.7µM*

How did COC(=O)c1ccccc1NC(=O)c1sc2nc(C)cc(C)c2c1NC(=O)c1ccccc1Cl do in these assays?
HCMV antiviral: -2

Results for Cc1cc(C)n(-c2nc3ccccc3c(=O)n2OCC(=O)N(C)C)n1 ?
HCV inhibitor: 11%; Pf growth 96h: 2%; HCMV antiviral: 19; Pf growth 48h: inconclusive

What do the screens show for `COc1cc(OC)cc(C(=O)NNC(=O)c2ccccn2)c1`?
HCV inhibitor: inconclusive; Pf growth 96h: inconclusive; HCMV antiviral: -98*; Pf growth 48h: 9.3µM*

Results for Nc1ncnc2c1ncn2[C@@H]1O[C@H](C(=O)NCCCN2CCCC2=O)[C@@H](O)[C@H]1O ?
HCMV antiviral: 23

What do the screens show for `COc1ccccc1CNC(=O)c1cc2c(s1)-c1ccccc1OC2`?
HCMV antiviral: 31

What do the screens show for `CCOc1ccccc1NC(=O)N1CCC(c2nc3ccccc3[nH]2)CC1`?
HCV inhibitor: inconclusive; Pf growth 96h: inconclusive; HCMV antiviral: 30; Pf growth 48h: -14%

How did COc1ccc(CNc2ncnc3cc(OC)c(OC)cc23)cc1OC do in these assays?
HCV inhibitor: -9%; Pf growth 96h: inconclusive; HCMV antiviral: inconclusive; Pf growth 48h: inconclusive

Results for Cc1onc(-c2c(Cl)cccc2Cl)c1C(=O)ONC(=O)c1cc(C(F)(F)F)cc(C(F)(F)F)c1 ?
HCV inhibitor: -8%; Pf growth 96h: 0%; HCMV antiviral: -99*; Pf growth 48h: 45%

Results for COc1ccc(OC)c(/C=C2\S/C(=N/NC(=O)c3ccc4ccccc4c3)NC2=O)c1 ?
HCV inhibitor: 13%; Pf growth 96h: 6.6µM*; HCMV antiviral: 28; Pf growth 48h: 7%

Results for CCOc1cccc2cc(-c3nc(-c4ccc(Cl)cc4)c(C)s3)c(=O)oc12 ?
HCMV antiviral: -7

What do the screens show for `CC[n+]1c(/C=C/N(C)c2ccccc2)sc2ccc(Cl)cc21`?
HCV inhibitor: inconclusive; Pf growth 96h: 0.13µM*; HCMV antiviral: -97*; Pf growth 48h: 0.1µM*

Results for O=S1(=O)CCOC[C@H](Cc2ccccc2)N1Cc1cccc(C(F)(F)F)c1 ?
HCV inhibitor: inconclusive; HCMV antiviral: -12

Results for CN(C(=O)C(=O)Nc1ccc2nc3n(c(=O)c2c1)CCCCC3)c1cccc(C(F)(F)F)c1 ?
HCMV antiviral: -1

What do the screens show for `CN(C(=O)c1cccc(N2C(=O)C3CC=CCC3C2=O)c1)C1CCCCC1` (configuration not stated)?
HCV inhibitor: 15%; Pf growth 96h: 10µM*; HCMV antiviral: 9; Pf growth 48h: inconclusive

What do the screens show for `COc1ccc(-c2nnc(N3CCOCC3)c3ccccc23)cc1`?
HCV inhibitor: -19%; Pf growth 96h: 13µM*; HCMV antiviral: -28; Pf growth 48h: -9%

Results for CCCC(=O)NC(NC(=S)Nc1ccc(S(N)(=O)=O)cc1)C(Cl)(Cl)Cl (configuration not stated) ?
HCV inhibitor: 6%; Pf growth 96h: inconclusive; HCMV antiviral: 0; Pf growth 48h: -21%

What do the screens show for `COC(=O)c1ccccc1NC(=O)Cn1c(=O)n(CCCC(=O)NCc2ccccc2OC)c(=O)c2ccccc21`?
HCMV antiviral: 2

How did COc1ccc(C=NCC2OCCc3ccccc32)cc1OC (configuration not stated) do in these assays?
HCV inhibitor: 11%; Pf growth 96h: 2%; HCMV antiviral: inconclusive; Pf growth 48h: -7%

Results for CCOC(=O)C1CCN(C(=O)c2ccc(OCC(=O)Nc3cccc(C(F)(F)F)c3)cc2)CC1 ?
HCV inhibitor: inconclusive; Pf growth 96h: -6%; HCMV antiviral: -26; Pf growth 48h: inconclusive

Results for CC(NC(=O)C1CCN(c2nc3ccccc3nc2C(F)(F)F)CC1)c1ccccc1 (configuration not stated) ?
HCMV antiviral: -4

What do the screens show for `Cc1ccccc1CNC(=O)c1oc2c(c1C)-c1nn(Cc3ccc(Cl)cc3)cc1CC2`?
HCMV antiviral: -26
